Rtt109 Vps75: blocks Candida albicans Rtt109/Vps75 acetyltransferase activity | Q5AAJ8 | purified Rtt109/Vps75, ThioGlo CoA-SH fluorescence, 4 h | inhibition, % at 34.9 µM | actives 0.16% (n = 330,000) | AID 540336;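 active = inhibition of at least 50% in every replicate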
Target sequence (Q5AAJ8 whole entry, looked up): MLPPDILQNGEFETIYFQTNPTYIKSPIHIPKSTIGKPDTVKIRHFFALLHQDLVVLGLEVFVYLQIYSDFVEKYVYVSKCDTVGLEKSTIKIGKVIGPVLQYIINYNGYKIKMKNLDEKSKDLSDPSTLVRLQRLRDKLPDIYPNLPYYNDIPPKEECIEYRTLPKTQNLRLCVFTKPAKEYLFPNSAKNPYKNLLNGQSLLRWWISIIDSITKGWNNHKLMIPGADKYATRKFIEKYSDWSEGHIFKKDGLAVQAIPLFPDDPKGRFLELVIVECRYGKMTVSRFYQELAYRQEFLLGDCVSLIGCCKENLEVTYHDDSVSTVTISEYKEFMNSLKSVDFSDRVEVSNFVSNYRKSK
Efflux pump mplx: inhibitors of Candida antifungal efflux pumps expressed in yeast; S. cerevisiae Candida pump triplex, Nile Red efflux; inhibition, % at 10 µM; actives 0.44% (n = 330,000); AID 485275;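 active = plate passing quality check with inhibition over a set limit, or well fluorescence over plate mean plus 4 SD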;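 note: Nile Red retained in pooled yeast measured as flow cytometry median fluorescence; 0% = buffer negative control and 100% = Enniatin B positive control; higher means more Nile Red kept so more efflux inhibition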
Rce1 inhib: blocks yeast Ras-converting enzyme; Q03530; yeast membranes, quenched prenylated peptide cleavage fluorescence; calls only; actives 0.27% (n = 290,000);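 active = fall in fluorescence gain of 50% or more versus controls, with final raw signal at or below 3038400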;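 note: plate controls were neutral control wells for no effect and wells lacking membranes for full effect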
HDAC3 inhib: human HDAC3 inhibition; inhibition, % at 8.3 µM; actives 0.15% (n = 320,000); recombinant HDAC3, fluorogenic peptide/trypsin coupled, fluorescence; in the data active = inhibition above about 26%, passing the limit was not always enough
GRK2 aptamer HTS: human GRK2 inhibition via aptamer displacement. bead flow cytometry, FAM-aptamer displacement from GRK2. inhibition of aptamer binding, % at 10 µM. actives 0.59% (n = 330,000). AID 488847;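 active = inhibition of aptamer binding above 40%, roughly 3 SD of noise, on plates passing a quality check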;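 note: median bead fluorescence of bound FAM aptamer so fluorescent compounds give negative values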
ALR inh: blocks human ALR sulfhydryl oxidase activity; P55789; purified ALR, DTT oxidation, H2O2 HRP-luminol luminescence; inhibition, % (no concentration beside the values); actives 3.8% (n = 290,000); AID 485317;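 active = mean replicate inhibition above about 79%, with every replicate also reaching it, limit read from the data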
Target sequence (P55789 whole entry, looked up): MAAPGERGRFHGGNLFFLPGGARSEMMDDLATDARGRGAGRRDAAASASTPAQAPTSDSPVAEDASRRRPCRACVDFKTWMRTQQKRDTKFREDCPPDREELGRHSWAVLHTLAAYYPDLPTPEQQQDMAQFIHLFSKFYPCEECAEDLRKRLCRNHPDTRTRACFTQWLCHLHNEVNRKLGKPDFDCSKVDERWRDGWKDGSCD
The depositor's hits bear a star; i = inactive; ? = inconclusive; . = no result given; + = active, no number. In the library only some 4.5% were active in any assay of this set; here they are far more common.

SMILES	Rtt109 Vps75	Efflux pump mplx	Rce1 inhib	HDAC3 inhib	GRK2 aptamer HTS	ALR inh
O=C(COC(=O)Cc1ccsc1)Nc1ccc(Br)cc1F	7.4	-0.1	.	1.2	0.0	4.0
CC(C)(C)NC(=O)/C(=C/c1ccco1)c1ccccc1	10.1	0.1	i	0.8	0.0	89.7*
O=C1CCC(C(=O)OCC(=O)Nc2cc(Cl)ccc2F)=NN1	-11.0	-0.1	.	1.2	0.0	0.1
COc1ccc(-c2ccc(NS(=O)(=O)c3cc([N+](=O)[O-])ccc3C)cc2)nn1	4.9	-0.2	i	-6.1	0.0	-5.3
O=C1CCC([N+](=O)[O-])C(c2ccc(-c3ccccc3)cc2)N1 (stereo not drawn)	-6.2	0.0	i	-13.3	0.0	1.6
Oc1ccc(C23CCCC2C2(CCCC2)c2ccc(O)cc2O3)c(O)c1 (stereo not drawn)	5.9	0.1	.	10.6	0.0	89.9*
O=C(O)c1cc(O)ccc1-c1ccc(O)cc1	-28.2	0.0	i	1.8	2.0	98.5*
Cc1nc(NS(=O)(=O)c2ccccc2C)c2c3c(sc2n1)CCC3	.	-0.1	i	-9.8	1.0	97.1*
c1cncc(CN=C2Nc3ccccc3CS2)c1	-4.3	0.1	i	-2.2	1.0	98.1*
C#CCOC(=O)c1ccccc1C(=O)n1nnc2ccccc21	-2.6	0.0	i	93.9*	0.0	97.2*
CCCCCN1CC(=O)N2Cc3[nH]c4ccccc4c3C[C@H]2C1=O	0.4	-0.1	i	-0.1	1.0	-10.0
COc1ccc(CN2C(=O)C(Cc3ccccc3)Nc3ncnc(N4CCN(c5ccccc5)CC4)c32)cc1 (stereo not drawn)	-2.9	0.5	i	4.5	0.0	4.3
Cc1cc(C)nc(NS(=O)(=O)c2ccc(NC(=O)CCN3C(=O)c4ccccc4C3=O)cc2)n1	-2.8	-0.2	i	-2.8	2.0	-8.3
CCn1c(CN2CCCCCC2=O)nnc1SCc1cnc(-c2ccccc2)s1	-0.9	0.1	i	4.8	0.0	98.6*
Cc1ccc(C(=O)Nc2ccc(O)cc2C(=O)O)cc1C	22.6	0.0	i	-9.1	0.0	97.7*
COC(=O)c1cccc(OC(N)=O)c1	.	-0.1	i	1.1	0.0	-2.8
COc1cc(Sc2ccc(C)cc2)c(OC)cc1N	-0.5	0.0	i	9.5	34.0	98.4*
O=C(O)c1c(-c2ccccc2)oc2ccc(O)cc12	2.1	0.0	i	-19.8	1.0	10.2
COc1cc(/C=N/N=C(\N)c2nonc2N)ccc1O	4.0	-0.1	i	?	0.0	99.1*
CCOC(=O)/C(=N/Nc1ccccc1OC)N1CCCc2ccccc21	-4.4	-0.2	i	-13.2	0.0	71.3
COc1cc(/C=C(\C#N)c2nc3ccccc3[nH]2)c([N+](=O)[O-])cc1OCc1ccccc1	-4.6	-0.1	i	-7.3	0.0	0.6
c1ccc(-c2nc(NCc3cccs3)c3ccccc3n2)cc1	17.8	0.1	i	16.9	0.0	-1.0
CC(=O)c1ccc(NC(=O)c2cnsn2)cc1	1.6	-0.1	i	-0.1	0.0	11.5
Cc1csc(NC(=O)CSc2ccc3nnc(CCNS(=O)(=O)c4ccccc4)n3n2)n1	-2.5	0.8	i	-3.0	19.0	11.7
OC(COc1ccccc1Cl)CN1CCN(CC(O)COc2ccccc2Cl)CC1 (stereo not drawn)	0.1	-0.1	i	-0.5	0.0	-1.7
SMILES	Rtt109 Vps75	Efflux pump mplx	Rce1 inhib	HDAC3 inhib	GRK2 aptamer HTS	ALR inh
CC1CC2=C(C(=O)O1)C(c1ccccc1)Nc1ccccc1N2 (stereo not drawn)	-1.1	0.1	i	-0.5	5.0	98.0*
CC(Sc1nc2ncc(Cl)cc2[nH]1)C(=O)NC1(C#N)CCCCC1 (stereo not drawn)	2.3	-0.2	.	3.2	4.0	6.3
COc1ccc(C)cc1NC(=O)C(Sc1nnnn1C)c1ccccc1 (stereo not drawn)	5.5	0.3	i	7.9	3.0	1.5
CCCCN1C(=O)C2Cc3c([nH]c4ccccc34)CN2C1=S (stereo not drawn)	-2.9	-0.1	i	6.7	2.0	88.5*
CC1(C)Cc2c(sc(NC(=S)NC(=O)c3ccccc3)c2C(=O)O)CO1	-7.1	-0.2	i	2.0	0.0	98.6*
O=C(COC(=O)/C=C/c1ccc(C(F)(F)F)cc1)NC1CCS(=O)(=O)C1 (stereo not drawn)	2.5	-0.1	i	1.0	2.0	7.7
CC(C)(C)c1ccc(OCC(=O)N/N=C/C2CC=CCC2)cc1 (stereo not drawn)	13.9	0.1	i	.	0.0	.
CCC/C(O)=C1\C(=O)CC(C)(C)CC1=NCCO	-6.5	0.1	i	-2.6	0.0	-5.0
COc1cccc(/C=C(\C#N)c2nc3ccc(C)cc3[nH]2)c1OCC(=O)O	4.1	0.4	i	-4.9	0.0	49.3
O=C1Nc2ccccc2N(O)N1c1cc(-c2cccc(Cl)c2)no1	4.2	0.2	i	3.0	2.0	79.2*
CCc1ccc(C(C)NC(=S)NC2CCCCC2)cc1 (stereo not drawn)	4.0	0.1	i	6.4	1.0	-3.4
O=C(Nc1ccccc1N1CCCC1)C1CCN(C(=O)c2ccc(Cl)cc2)CC1	12.9	0.0	i	3.3	0.0	2.0
COc1cc(C2C3=C(COC3=O)OC(C)(C)Oc3cc4c(cc32)OCO4)cc(OC)c1OC (stereo not drawn)	-1.8	.	.	.	.	.
O=C(CSc1nnc(Cn2cnc3ccccc32)o1)Nc1cccc2ccccc12	4.9	0.4	i	3.5	0.0	99.3*
Nc1nc(Nc2ccccc2)nc(NCc2ccccc2)c1[N+](=O)[O-]	-6.8	-0.4	i	8.7	1.0	86.1*
COc1cc(C2Nc3ccc4ccccc4c3C3=C2C(=O)CC(C)(C)C3)ccc1OCC(=O)O (stereo not drawn)	-1.2	-0.2	i	-23.3	0.0	-7.4
CC(=O)C[C@H](O)CC(=O)[C@@H]1OC(=O)CCCCC/C=C/Cc2ccccc21	17.4	0.1	.	-1.3	0.0	-5.7
Fc1ccc2cnc(-c3ccccc3)c(-c3ccc(C(F)(F)F)cc3)c2c1	1.7	-0.3	.	-1.4	0.0	-7.0
NNc1nc2ccc(F)cc2s1	-3.2	-0.1	i	-7.8	2.0	99.4*
CCN(CC)c1ccc(/C=N/NC(=O)Nc2ccccc2)cc1	7.4	0.3	i	9.9	3.0	34.2
O=C(COC(=O)c1ccncc1)Nc1cc(Cl)c(Cl)cc1Cl	.	0.8*	.	-3.5	6.0	-12.4
O=[N+]([O-])c1cc(Cl)cc(/C=N/Nc2nc3ccccc3s2)c1O	20.5	-0.2	i	3.6	4.0	1.0
Nc1nnnn1/N=C/c1ccc(O)cc1	-20.9	-0.1	.	5.8	4.0	95.7*
CNC(=S)NNC(=O)c1sc2cc(C(F)(F)F)cnc2c1-c1cccnc1	.	-0.1	i	2.7	1.0	88.3*
